For 20 compounds, Potency and outcome results are on record in PubChem BioAssay (Tox21).

Structures are written as SMILES. Results filed as inconclusive are left out. Unmarked numbers belong to inactive results. Calls of active or inactive are those of the source. Unless noted, calls come from the whole dose curve; as a rule, active = well fitted curve in the direction sought with a large enough effect in the repeat runs; inconclusive = weak or mixed curves; inactive = no such curve, though single readings can be large; an effect the other way counts as inactive or inconclusive.

A short description of experiment [1]: qHTS assay to identify small molecule antagonists of the thyroid receptor (TR) signaling pathway (AID 743065). Note: nearly all actives have a fitted effect of over 55% in size. Note: potency is the fitted concentration of half-maximal effect. In short, it runs like this:
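Antagonism measured as loss of luciferase signal in GH3 cells stably carrying a TRE-luciferase reporter, co-treated with compound and T3 (1 nM final) for 23.5 h at 37 C. Viability was read in the same well by CellTiter-Fluor.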
For orientation: Quantitative high-throughput screening tests each substance at several concentrations.

The subject of experiment [2] is thyroid hormone receptor (rat, GH3 cells). Briefly: qHTS assay to identify small molecule agonists of the thyroid receptor (TR) signaling pathway (AID 743066; calls by dose curve; note: potency is the fitted concentration of half-maximal effect).
The target of experiment [3] is Estrogen receptor (Homo sapiens) (UniProt P03372). The experiment can be described thus: qHTS assay to identify small molecule antagonists of the estrogen receptor alpha (ER-alpha) signaling pathway (AID 743069; active = well fitted curve in the direction sought with a large enough effect in the signal ratio in the repeat runs, not every such curve was filed as active; the % refers to the signal ratio). Put shortly:
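Antagonist mode: compounds in DMSO were co-added with 17beta-estradiol to ER-alpha-bla HEK293 cells (2% charcoal-stripped serum) and left 18 h at 37C. Reporter inhibition was measured as FRET fluorescence after 2 h LiveBLAzer substrate at room temperature.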

Experiment [4] in a line: qHTS assay to identify small molecule antagonists of the estrogen receptor alpha (ER-alpha) signaling pathway - cell viability counter screen (AID 743074; calls by dose curve;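 note: HEK293 cells carrying ER-alpha-UAS-bla reporter stimulated with 17beta-estradiol; nearly all actives have a fitted effect of over 45% in size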).
Experiment [5] deals with Estrogen receptor (Homo sapiens) (UniProt P03372). The experiment can be described thus: qHTS assay to identify small molecule agonists of the estrogen receptor alpha (ER-alpha) signaling pathway (AID 743075; calls by dose curve;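 note: HEK293 GripTite cells with ER-alpha and UAS-driven beta-lactamase reporter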).
Estrogen receptor (Homo sapiens), sequence (P03372 whole entry, looked up): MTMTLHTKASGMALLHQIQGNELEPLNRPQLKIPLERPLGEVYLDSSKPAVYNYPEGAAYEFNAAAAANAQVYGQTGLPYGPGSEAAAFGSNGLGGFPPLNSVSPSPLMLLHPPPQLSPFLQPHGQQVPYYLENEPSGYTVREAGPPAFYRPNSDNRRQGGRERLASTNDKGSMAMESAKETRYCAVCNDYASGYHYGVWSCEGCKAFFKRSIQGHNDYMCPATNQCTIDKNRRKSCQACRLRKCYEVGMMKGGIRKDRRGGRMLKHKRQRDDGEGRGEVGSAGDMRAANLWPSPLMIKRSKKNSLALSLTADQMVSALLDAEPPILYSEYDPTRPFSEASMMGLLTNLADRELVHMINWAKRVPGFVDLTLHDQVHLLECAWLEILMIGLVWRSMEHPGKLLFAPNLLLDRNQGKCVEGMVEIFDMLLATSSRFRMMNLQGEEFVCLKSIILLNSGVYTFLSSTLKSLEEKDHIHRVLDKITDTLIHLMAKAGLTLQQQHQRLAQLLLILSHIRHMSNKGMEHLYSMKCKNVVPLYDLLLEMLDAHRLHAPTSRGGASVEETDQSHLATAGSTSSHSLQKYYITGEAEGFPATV
The target is the same in experiment [6]. Briefly: qHTS assay to identify small molecule agonists of the estrogen receptor alpha (ER-alpha) signaling pathway using the BG1 cell line (AID 743079). Note: nearly all actives have a fitted effect of over 20% in size.
Experiment [7] can be described thus: qHTS assay to identify small molecule antagonists of the estrogen receptor alpha (ER-alpha) signaling pathway using the BG1 cell line (AID 743080; calls by dose curve;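 note: BG1 cells stimulated with 17beta-estradiol alongside compound; series mostly up to about 70 µM; nearly all actives have a fitted effect of over 25% in size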). Put shortly:
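Luciferase inhibition measured with ONE-Glo after 30 min at RT in BG1Luc4E2 cells given test compounds and 17beta-estradiol for 21.5 h at 37 C; CellTiter-Fluor viability read in the same wells beforehand.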

Experiment [8] can be described thus: qHTS assay to identify small molecule antagonists of the estrogen receptor alpha (ER-alpha) signaling pathway using the BG1 cell line - cell viability counter screen (AID 743081).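 Note: compound given together with 17beta-estradiol as the ER stimulus; series mostly up to about 70 µM; nearly all actives have a fitted effect of over 45% in size.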
For the next experiment, the target named is Aromatase (Homo sapiens) (UniProt P11511). The experiment can be described thus: qHTS assay to identify aromatase inhibitors (AID 743083). Note: series mostly up to about 70 µM; nearly all actives have a fitted effect of over 55% in size.
Aromatase (Homo sapiens), sequence (P11511 whole entry, looked up): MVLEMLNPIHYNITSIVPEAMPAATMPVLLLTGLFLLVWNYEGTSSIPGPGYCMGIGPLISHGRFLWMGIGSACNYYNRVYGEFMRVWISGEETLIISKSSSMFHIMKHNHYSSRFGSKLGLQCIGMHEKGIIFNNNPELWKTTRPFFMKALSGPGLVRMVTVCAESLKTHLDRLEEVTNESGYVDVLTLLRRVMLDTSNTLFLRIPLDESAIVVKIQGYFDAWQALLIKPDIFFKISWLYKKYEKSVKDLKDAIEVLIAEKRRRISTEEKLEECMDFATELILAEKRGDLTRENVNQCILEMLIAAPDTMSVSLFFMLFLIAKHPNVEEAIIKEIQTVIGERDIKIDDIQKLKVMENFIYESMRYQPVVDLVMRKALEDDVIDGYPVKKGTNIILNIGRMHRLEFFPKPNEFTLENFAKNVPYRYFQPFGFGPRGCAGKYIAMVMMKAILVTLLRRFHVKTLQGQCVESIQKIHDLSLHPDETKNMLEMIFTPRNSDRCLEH
A short description of experiment [9]: qHTS assay to identify aromatase inhibitors - cell viability counter screen (AID 743084).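 Note: cells stimulated with testosterone during compound exposure; nearly all actives have a fitted effect of over 55% in size.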
The target in experiment [10] is Aryl hydrocarbon receptor (Homo sapiens) (UniProt P35869). Briefly: qHTS assay to identify small molecule that activate the aryl hydrocarbon receptor (AhR) signaling pathway (AID 743085).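 Note: HG2L7.5c1 human HepG2 liver cells with stably integrated DRE-driven firefly reporter; series mostly up to about 70 µM; nearly all actives have a fitted effect of over 15% in size.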 In short, it runs like this: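 Stably transfected human liver carcinoma cells (HG2L7.5c1; 20 DRE-firefly luciferase) were incubated 5 h, dosed, and kept 24 h at 37C. Agonism was scored from increased luciferase luminescence.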
Aryl hydrocarbon receptor (Homo sapiens), sequence (P35869 whole entry, looked up): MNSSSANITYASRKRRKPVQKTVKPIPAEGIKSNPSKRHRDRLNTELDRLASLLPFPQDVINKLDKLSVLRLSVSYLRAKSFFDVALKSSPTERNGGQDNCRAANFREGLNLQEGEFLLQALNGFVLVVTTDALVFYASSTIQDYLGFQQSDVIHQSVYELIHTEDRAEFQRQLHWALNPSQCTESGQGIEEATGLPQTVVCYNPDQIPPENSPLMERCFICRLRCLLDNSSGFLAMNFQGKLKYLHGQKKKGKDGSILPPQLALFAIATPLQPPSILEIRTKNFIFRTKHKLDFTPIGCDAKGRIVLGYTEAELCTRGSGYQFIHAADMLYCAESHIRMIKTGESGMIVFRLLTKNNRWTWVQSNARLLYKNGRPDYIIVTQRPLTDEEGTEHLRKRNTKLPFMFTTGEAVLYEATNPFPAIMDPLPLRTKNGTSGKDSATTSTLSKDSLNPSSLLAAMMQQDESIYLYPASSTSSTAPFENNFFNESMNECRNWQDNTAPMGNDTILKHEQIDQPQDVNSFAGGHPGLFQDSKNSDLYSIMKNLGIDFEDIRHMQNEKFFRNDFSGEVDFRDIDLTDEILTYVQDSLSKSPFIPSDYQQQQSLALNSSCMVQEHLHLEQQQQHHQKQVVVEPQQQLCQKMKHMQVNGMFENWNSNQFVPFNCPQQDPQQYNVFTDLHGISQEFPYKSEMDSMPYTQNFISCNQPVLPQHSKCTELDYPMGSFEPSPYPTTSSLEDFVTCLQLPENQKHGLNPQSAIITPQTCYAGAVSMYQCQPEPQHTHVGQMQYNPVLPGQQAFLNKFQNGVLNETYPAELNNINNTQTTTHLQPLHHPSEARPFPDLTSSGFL

For experiment [11], the target named is Peroxisome proliferator-activated receptor gamma (Homo sapiens) (UniProt P37231). The experiment can be described thus: qHTS assay to identify small molecule agonists of the peroxisome proliferator-activated receptor gamma (PPARg) signaling pathway (AID 743094; active = well fitted activation curve with a large enough effect in the signal ratio in the repeat runs, not every such curve was filed as active; the % refers to the signal ratio). Put shortly: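 Reporter activation was scored by fluorescence of cleaved LiveBLAzer B/G substrate (1 h, room temperature) in PPARg-bla HEK293H cells previously treated 17 h at 37C with DMSO-dissolved compounds.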
Peroxisome proliferator-activated receptor gamma (Homo sapiens), sequence (P37231 whole entry, looked up): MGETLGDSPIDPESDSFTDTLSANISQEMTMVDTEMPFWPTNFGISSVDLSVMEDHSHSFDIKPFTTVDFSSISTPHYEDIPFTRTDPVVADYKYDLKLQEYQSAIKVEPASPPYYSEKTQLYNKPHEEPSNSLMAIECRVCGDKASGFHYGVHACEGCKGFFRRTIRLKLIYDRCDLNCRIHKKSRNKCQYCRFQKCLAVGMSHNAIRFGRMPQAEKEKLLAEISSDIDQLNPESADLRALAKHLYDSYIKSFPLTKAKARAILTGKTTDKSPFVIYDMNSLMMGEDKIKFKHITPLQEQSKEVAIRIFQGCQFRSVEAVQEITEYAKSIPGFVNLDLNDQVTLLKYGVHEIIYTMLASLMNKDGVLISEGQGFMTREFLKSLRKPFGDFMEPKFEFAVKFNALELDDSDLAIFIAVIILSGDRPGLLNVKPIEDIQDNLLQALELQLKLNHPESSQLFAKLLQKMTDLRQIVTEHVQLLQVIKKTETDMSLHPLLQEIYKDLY

Experiment [12] can be described thus: qHTS assay to identify small molecule antagonists of the peroxisome proliferator-activated receptor gamma (PPARg) signaling pathway - cell viability counter screen (AID 743194). Note: nearly all actives have a fitted effect of over 55% in size. Note: potency is the fitted concentration of half-maximal effect. Put shortly:
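Viability was measured as CellTiter-Glo luminescence in GeneBLAzer PPARg UAS-bla HEK293H cells. These cells had been exposed 17 h at 37 C to compounds together with rosiglitazone at 50 nM final, with the beta-lactamase readout taken in the same wells.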

Experiment [13] can be described thus: qHTS assay for small molecule agonists of the antioxidant response element (ARE) signaling pathway (AID 743202; active = well fitted activation curve with a large enough effect in the signal ratio in the repeat runs, not every such curve was filed as active; the % refers to the signal ratio). Put shortly: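 After 16 hours of compound treatment at 37 C, HepG2 cells with a stably integrated ARE-driven beta-lactamase reporter were loaded 2 hours at room temperature with LiveBLAzer B/G FRET substrate and fluorescence intensity measured.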

Experiment [14] in a line: qHTS assay for small molecule agonists of the antioxidant response element (ARE) signaling pathway - cell viability counter screen (AID 743203; calls by dose curve; note: nearly all actives have a fitted effect of over 55% in size). In short, it runs like this:
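Viability counter screen: stably transfected ARE-bla HepG2 line, 16 hrs compound exposure at 37C/5% CO2, ATP-based CellTiter-Glo luminescence measured in the reporter wells.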

A short description of experiment [15]: qHTS assay for small molecule activators of the heat shock response signaling pathway - cell viability counter screen (AID 743209). Note: nearly all actives have a fitted effect of over 50% in size. Put shortly:
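Viability of HSE-bla HeLa cells is measured with CellTiter-Glo in the wells already used for the reporter read. Compound exposure lasts 5 h at 37 C, and luminescence is read after 30 min at room temperature.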

A short description of experiment [16]: qHTS assay for small molecule activators of the heat shock response signaling pathway (AID 743210; active = well fitted activation curve with a large enough effect in the signal ratio in the repeat runs, with a control signal flat, not every such curve was filed as active; the % refers to the signal ratio; note: series mostly up to about 63 µM). In short, it runs like this:
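Compound exposure lasted 5 h at 37 C in HeLa cells carrying a heat-shock-element-driven beta-lactamase reporter. Read-out: fluorescence intensity after 2.5 h room-temperature loading with LiveBLAzer B/G FRET substrate.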

Experiment [17] can be described thus: qHTS assay to identify small molecule that activate the aryl hydrocarbon receptor (AhR) signaling pathway - cell viability counter screen (AID 743086).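 Note: HepG2 liver cells carrying the AhR DRE luciferase reporter; series mostly up to about 70 µM; nearly all actives have a fitted effect of over 45% in size.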 In short, it runs like this:
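Cytotoxicity counter screen: CellTiter-Fluor signal (30 min, 37 C) in 4000 HepG2 cells/well carrying the DRE-luciferase reporter, following 24 h compound exposure at 37 C.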

The target in experiment [18] is Peroxisome proliferator-activated receptor gamma (Homo sapiens) (UniProt P37231). The experiment can be described thus: qHTS assay to identify small molecule antagonists of the peroxisome proliferator-activated receptor gamma (PPARg) signaling pathway (AID 743191; calls by dose curve; note: series mostly up to about 63 µM; nearly all actives have a fitted effect of over 30% in size). Put shortly: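 Beta-lactamase reporter under UAS control in HEK293H PPARg-bla cells; compound treatment 17 h at 37C. Read-out: fluorescence intensity after 1 h room-temperature incubation with LiveBLAzer B/G FRET substrate.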

With `CCCCCCOC(=O)CC(CC(=O)OCCCCCC)(OC(=O)CCC)C(=O)OCCCCCC`, the Potency entry in experiment [1], in experiment [2], in experiment [3], in experiment [5], in experiment [6] and in experiment [7] was “inactive” throughout. The Potency result (in the experiment with Aromatase (Homo sapiens); in experiment [9]; in [10]; in experiment [12]; in [13]) was “inactive” each time. The outcome in [4], in experiment [8], in [11], in [14], in experiment [15] and in experiment [16] was inactive.
`O=C(O)Cc1cc(I)c(Oc2cc(I)c(O)c(I)c2)c(I)c1`: the figures for the Potency in experiment [2] and in experiment [12] were 0.003 µM (active) and 19.1 µM (active), respectively. Besides, the compound was called inactive in experiment [4] and in [8]. Also, the Potency result (in experiment [5]; in experiment [7]; with Aromatase (Homo sapiens); in experiment [9]; in experiment [10]; in experiment [17]) was “inactive” in each case.
For `CCn1c(=O)c2c(nc(/C=C/c3ccc(OC)c(OC)c3)n2C)n(CC)c1=O`, the Potency entry in [12] and in [13] was “inactive” each time. Besides, the call in experiment [14], in experiment [15] and in experiment [16] was inactive.
Consider `COc1ccc(NC(C)=O)cc1`, for which the Potency result (in experiment [1]; in experiment [2]; with Aromatase (Homo sapiens); in [9]; in experiment [10]; in experiment [17]) was “inactive” in each case. In addition, the Potency result in experiment [12] and in experiment [13] was “inactive” in each case. In addition, the compound was called inactive in experiment [8], in [14], in [15] and in [16].
In the case of `O=c1[nH]c(=O)n([C@H]2O[C@H](CO)[C@@H](O)[C@@H]2O)cc1/C=C\Br`, the Potency result in [13] is “inactive”. Further, the result in experiment [14] and in [15] was inactive.
Regarding `COc1ccc(COC=O)cc1`, the Potency result (in experiment [1]; in experiment [2]; in experiment [5]; in experiment [6]; in [7]; in the experiment with Aromatase (Homo sapiens)) was “inactive” throughout. For the same compound, the Potency result in experiment [9], in experiment [10], in experiment [12] and in experiment [13] was “inactive” each time. The compound was classed as inactive in experiment [4], in experiment [8], in experiment [11], in [14] and in experiment [15].
For `O=C(CCOCCOCCOCCOCCC(=O)Nc1c(I)cc(I)c(C(=O)O)c1I)Nc1c(I)cc(I)c(C(=O)O)c1I`, in [13], the Potency result was “inactive”. The call in [14] and in experiment [15] was inactive.
Regarding `O=c1[nH]c2ccccc2c(=O)n1CCCl`, the compound was called inactive in [14], in experiment [15] and in experiment [16].
Take `NC1CCN(c2cccc(Cl)n2)CC1`: the Potency result (in [2]; with Aromatase (Homo sapiens); in experiment [9]; in experiment [10]; in [17]; in experiment [12]) was “inactive” each time. The compound was called inactive in [4], in experiment [11], in experiment [18], in [14], in experiment [15] and in experiment [16].
Take `CCCC(C)CO` (centres undefined): the Potency result (in experiment [1]; in experiment [2]; in the experiment with Aromatase (Homo sapiens); in experiment [9]; in experiment [10]; in experiment [17]) was “inactive” throughout. Moreover, the Potency result in experiment [12] and in [13] was “inactive” throughout. Also, the outcome in [4], in experiment [8], in experiment [11], in [14] and in [16] was inactive.
For `CC(=O)NC(Cc1ccccc1)C(=O)O` (centres undefined), the Potency entry in experiment [1], in experiment [2], in experiment [3], in [5], in experiment [6] and in experiment [7] was “inactive” in each case. In addition, the Potency entry (in the experiment with Aromatase (Homo sapiens); in experiment [9]; in experiment [10]; in [17]) was “inactive” in each case. Moreover, the compound was called inactive in experiment [4], in [8], in experiment [11], in experiment [18], in [14] and in experiment [16].
As to `Nc1nc(F)nc2c1ncn2[C@@H]1O[C@H](CO)[C@@H](O)[C@@H]1O`, the Potency in [1] is 18.8 µM (active). Besides, the Potency entry (in experiment [2]; in [3]; in [5]; in experiment [6]; in experiment [7]; with Aromatase (Homo sapiens)) was “inactive” throughout. The Potency result in experiment [9], in experiment [10] and in experiment [17] was “inactive” each time. The compound was classed as inactive in experiment [4], in [8], in [11], in experiment [14] and in experiment [15].
As for `Nc1ncnc2c1ncn2Cc1c(F)cccc1Cl`, the compound was called inactive in [18], in [14] and in experiment [16]. The Potency result in [12] and in experiment [13] was “inactive” throughout.
`Cc1c(F)cc2c(=O)c(C(=O)O)cn3c2c1CCC3C` (centres undefined): the compound was classed as inactive in experiment [14] and in experiment [16].
Turning to `CCCCCCC(=O)OCC`, the Potency entry (in experiment [1]; in [2]; in experiment [5]; in experiment [7]; with Aromatase (Homo sapiens); in experiment [9]) was “inactive” throughout. For the same compound, the Potency entry in [10] and in experiment [17] was “inactive” each time. The result in experiment [4], in experiment [8], in experiment [11], in [14], in [15] and in [16] was inactive.
For `CC(C)(C)N(CCO)CCO`, the Potency result in experiment [1], in [2], in [3], in [5], in experiment [6] and in experiment [7] was “inactive” in each case. The Potency result (in the experiment with Aromatase (Homo sapiens); in experiment [9]; in [10]; in experiment [17]; in experiment [12]) was “inactive” each time. In addition, the compound was classed as inactive in experiment [4], in [8], in experiment [11], in experiment [18], in experiment [14] and in [15].
Take `COc1ccc2cc(C=O)ccc2c1`: the Potency result in [12] and in experiment [13] was “inactive” each time. The outcome in experiment [14], in [15] and in experiment [16] was inactive.
For the compound `CO[Si](OC)(OC)OC`, the Potency entry (in experiment [2]; with Aromatase (Homo sapiens); in [9]; in [10]; in experiment [17]; in experiment [12]) was “inactive” in each case. Moreover, the Potency result in [13] is “inactive”. Besides, the outcome in experiment [4], in experiment [8], in experiment [11], in [14], in [15] and in experiment [16] was inactive.
Turning to `CCC(=O)c1cccc(Cl)c1`, the Potency entry (in experiment [1]; in [2]; with Aromatase (Homo sapiens); in [9]; in experiment [10]; in experiment [17]) was “inactive” throughout. The Potency result in [13] is “inactive”. Besides, the compound was classed as inactive in [4], in experiment [8], in experiment [11], in [18], in experiment [14] and in experiment [15]. For the same compound, in experiment [16], the compound was called inactive.
As to `O=C1CC2(CCCC2)CC(=O)N1`, the call in experiment [18], in experiment [14], in experiment [15] and in experiment [16] was inactive. The Potency result in experiment [12] is “inactive”.
